GIRK2 activator: GIRK2 channel activators by thallium flux | HEK293 GIRK2/NPY4 cells, thallium flux fluorescence | activation (% efficacy), % for hits at 37.5 µM | 34,000 tested, under 10 active;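 active = primary screen hit, no activity in plain HEK293 cells, and in GIRK2-only cells above 5% efficacy rising with concentration; inactive = the rest, including fluorescent compounds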;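 note: efficacy is normalized control-subtracted fluorescence 15 s after thallium addition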
Target sequence (P48051 whole entry, looked up): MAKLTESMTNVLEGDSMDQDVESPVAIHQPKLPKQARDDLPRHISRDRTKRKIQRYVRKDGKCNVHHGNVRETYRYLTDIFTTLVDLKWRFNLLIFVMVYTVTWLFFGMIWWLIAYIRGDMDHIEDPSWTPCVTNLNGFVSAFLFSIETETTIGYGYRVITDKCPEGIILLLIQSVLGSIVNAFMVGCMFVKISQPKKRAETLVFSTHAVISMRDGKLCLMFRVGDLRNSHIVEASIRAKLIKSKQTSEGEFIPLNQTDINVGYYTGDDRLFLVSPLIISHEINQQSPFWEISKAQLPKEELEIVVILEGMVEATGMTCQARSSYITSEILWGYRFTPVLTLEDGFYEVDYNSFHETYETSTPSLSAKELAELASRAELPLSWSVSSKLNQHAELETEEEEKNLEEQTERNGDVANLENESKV
GluA2 TARP mod: modulates AMPAR-stargazin complexes | HEK293 GluA2+stargazin, membrane potential dye (FDSS), glutamate EC50; hits were called plate by plate, in both directions | calls only at 30 µM | 3.5% of 40,000 active | AID 1259245 | O88602+P19491;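 active = any of four per-well response measures lying three or more SD from its plate-wide compound average, in either direction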
* marks the source's active call; other numbers are inactive results; i = inactive; x = no result shown; + = active, no number. The entries come from a sample that favours hits as a whole.

SMILES	GIRK2 activator	GluA2 TARP mod
COc1cc(/C=C/C(=O)N2CCCSCC2CN2CCOCC2)cc(OC)c1OC (stereo unspecified)	i	x
O=C(NCCc1ccccc1)C(=O)NCC1CCN(C(=O)COc2ccccc2)CC1	i	+
O=C(Cc1csc(Nc2ccccc2)n1)NC1CCCC1	i	i
CCOc1ccc2ccccc2c1C(=O)NCC(c1cccs1)N1CCOCC1 (stereo unspecified)	i	+
Cc1cc(C)cc(OCC(O)Cn2c(C3CC(=O)N(Cc4ccccc4)C3)nc3ccccc32)c1 (stereo unspecified)	i	i
COC(=O)C1=C(C)N(C)C(=O)NC1c1ccc(OCc2ccccc2)cc1 (stereo unspecified)	x	i
O=C(CCCS(=O)(=O)c1ccccc1)Nc1nc2ccccc2s1	i	i
Cc1ccc(C)c(Sc2cc(N3CCC(C(=O)NCC(C)C)CC3)ncn2)c1	i	i
CC(=O)Nc1ccc(S(=O)(=O)n2nc(C)c(C)c2C)cc1	x	+
COc1nn(C)cc1C(=O)Nc1ccc2c(c1)N(C(=O)C1CC1)CC2	i	+
COc1ccc(S(=O)(=O)Nc2ccc3c(c2)N(C(=O)C2CC2)CC3)cc1	i	i
Cc1ccc(OCC(=O)Nc2ccc3c(c2)CCCN3S(=O)(=O)c2ccc(C)cc2)cc1	x	i
COc1ccc(Nc2cc(C)nc(NCCNC(=O)c3cnccn3)n2)cc1	i	+
NC(=O)c1ccsc1NC(=O)C1CCCCC1	i	i
CC(O)CNC(=O)c1cc2c(=O)n(C)c(=O)n(C)c2s1 (stereo unspecified)	i	i
COc1ccc(S(=O)(=O)Nc2nc(CCC(=O)NC(C)C)cs2)cc1	i	i
CCCC(CCC)C(=O)N1CCN(c2nccn2CC)CC1	i	+
CCc1ccc(-c2cc3c(=O)n(Cc4nc(-c5cccc(C(F)(F)F)c5)no4)ccn3n2)cc1	i	+
Cc1nn(-c2nc3ccccc3[nH]2)c(=O)c2ccccc12	x	+
O=C(CSc1ccc(NC(=O)c2ccco2)nn1)NCc1ccco1	i	i
COc1c2c(cc3c1C(CC(=O)c1ccccc1)N(C)CC3)OCO2 (stereo unspecified)	x	+
O=C(NCc1ccsc1)c1ccc2c(c1)OCO2	i	i
Cc1cc(C)n(-c2cc(N3CCCC(C(=O)NCc4ccc5c(c4)OCO5)C3)ncn2)n1 (stereo unspecified)	i	i
COCC(=O)N1CCC2(CC1)NC(=O)N(CCc1ccccc1)C2=O	i	i
COC(=O)c1ccc2c(=O)n(CCC(=O)N3CCOCC3)c(=S)[nH]c2c1	i	+
SMILES	GIRK2 activator	GluA2 TARP mod
Cc1ccc(-c2noc(-c3cn(CC(=O)N4CCc5ccccc5C4)c4nc(C)ccc4c3=O)n2)cc1	i	i
O=C(NCCc1ccccc1)C(=O)Nc1cccc([N+](=O)[O-])c1	x	i
CC(C(=O)Nc1cccc(Br)c1)N1C(=O)c2ccccc2S1(=O)=O (stereo unspecified)	i	+
CN(C)CCNc1cc(C(C)(C)C)nc2c(-c3ccccc3)cnn12	i	+
COC(=O)N1CCC(CNC(=O)C(=O)NCCc2ccccc2)CC1	i	i
COc1ccc(-c2nnc(NC(=O)c3ccc4c(c3)OCCO4)o2)cc1OC	i	i
Cn1cccc1C(O)CNC(=O)C(=O)Nc1cc(Cl)ccc1C#N (stereo unspecified)	i	i
COc1ccccc1-c1ccc(=O)n(CC(=O)Nc2ccc(F)c([N+](=O)[O-])c2)n1	i	i
Cc1nnc(NC(=O)CCc2csc(NS(=O)(=O)c3ccccc3)n2)s1	i	+
Cc1ccc([N+](=O)[O-])cc1NC(=O)c1ccc(=O)n(Cc2cccc(C(F)(F)F)c2)c1	i	i
O=C(Nc1ccccc1)N1CCC2(CC1)NC(=O)N(CCc1ccccc1)C2=O	i	i
COC(=O)Nc1ccc(S(=O)(=O)N2CCCC(C(=O)Nc3cccc(C(F)(F)F)c3)C2)cc1 (stereo unspecified)	x	i
CN(C)C(CNS(=O)(=O)c1cc(Cl)ccc1Cl)c1cccn1C (stereo unspecified)	i	+
CN1C(=O)CCc2cc(NC(=O)Nc3ccccc3C(F)(F)F)ccc21	i	i
Cc1nnc2ccc(N3CCN(S(=O)(=O)c4ccc(Cl)c(Cl)c4)CC3)nn12	i	i
CCOC(=O)Cn1c(=O)c2c(nc3n(-c4ccccc4)c(C)cn23)n(C)c1=O	x	i
Cc1cccc(CC(=O)NC2CCCC(O)C2)c1 (stereo unspecified)	i	i
Cc1cc(C(=O)Nc2nnc(Cc3cccs3)o2)no1	i	x
COc1ccc(SCCC(=O)Nc2nc(-c3cc([N+](=O)[O-])cs3)cs2)cc1	i	i
O=C(Cc1c[nH]c2ccccc12)N1CCN(c2cc(-c3cccnc3)[nH]n2)CC1	i	x
Cc1cc(C)nc(Nc2nc(N)c3ccccc3n2)n1	x	+
CC(C)Cn1c(SCC#N)nc2cc(C(=O)NC(C)C)ccc2c1=O	x	i
Cc1ccc(CN2C(=O)CC(N3CCOCC3)C2=O)cc1 (stereo unspecified)	i	i
O=S(=O)(c1ccc(OC(F)(F)F)cc1)N1CCN(c2ccc3nncn3n2)CC1	i	i

Screening results as filed in PubChem.
